HT1080NT lethal: kills 2HG-producing HT-1080-NT fibrosarcoma cells. AID 686970. HT-1080-NT fibrosarcoma viability, CellTiter-Glo ATP luminescence, 48 h. Potency, µM (highest dose often 46.1 µM), inactives show at the top dose activity, negative = less viability, usual class: cytotoxic. 360,000 tested, 1.6% active;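 note: NT is the 2HG producing partner of a matched IDH1 knockdown line; potency is the fitted concentration of half-maximal effect; 0% = DMSO-treated cells and -100% = media-only wells without cells; nearly all actives have a fitted effect of over 55% in size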
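HT-1080-NT fibrosarcoma cells (2HG-overproducing), 750 cells/well in RPMI with 5% FBS, dosed after 2 h and incubated 48 h at 37C. CellTiter-Glo luminescence normalized to DMSO and no-cell wells; concentration-response curves fitted and classed.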
IL-1B inflam inh: blocks inflammasome-driven IL-1 beta release; THP-1 LPS/ATP IL-1B secretion, AlphaLISA, 16 h; stronger effect = lower value; AID 743279; activity change, % at 57.5 µM; 360,000 tested, 4.7% active; in the data active = activity change below about -50%; inconclusive = mostly about -30% to -49%
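Secreted IL-1B measured by AlphaLISA bead assay after 16 h compound exposure of THP-1 cells; compounds (final up to 57.5 uM) added 1 h before LPS (250 ng/mL) and ATP (1.25 mM) stimulation; lower signal means less secretion.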
DT40 TDP1 CPT: DT40-hTDP1 cell growth loss with CPT; chicken DT40 Tdp1-/-;hTDP1 cells + 20 nM CPT, ATP luminescence, 48 h; Potency, µM (titrated, usually from 46.2 µM), without a hit: top-dose activity change, negative = growth inhibition, most hits filed as inhibitors; 420,000 tested, 12% active; AID 686979; note: potency is the fitted concentration of half-maximal effect; nearly all actives have a fitted effect of over 55% in size
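Chicken DT40 Tdp1-/- cells stably complemented with human TDP1 were seeded at 400 cells/well in medium containing 20 nM camptothecin, exposed to pin-transferred compounds, and grown at 37 °C for at least 48 hr. Viability was read as ATP luminescence.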
DT40 TDP1 no CPT: qHTS for Inhibitors of human tyrosyl-DNA phosphodiesterase 1 (TDP1): qHTS in cells in absence of CPT; 420,000 tested, 15% active; DT40 Tdp1-/- hTDP1 cells, no CPT, ATP luminescence, 48 h; Potency, µM (top dose mostly 46.2 µM), for inactives: at the highest dose activity change, negative = growth inhibition, usual class: inhibitors; note: potency is the fitted concentration of half-maximal effect; nearly all actives have a fitted effect of over 55% in size
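Growth kinetics read by CellTiter-Glo luminescence after ≥48 hr at 37 °C. Cells: DT40 Tdp1-/- stably carrying human TDP1, 400 per well, compound exposure in the absence of CPT (DMSO vehicle).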
uPA surface inh: cell surface uPA generation inhibition | cell surface uPA generation assay, qHTS | Potency, µM (highest dose often 38.3 µM), inactives show top-dose activity change, negative = inhibition, usual class: inhibitors | 330,000 tested, 0.31% active; active = well fitted inhibition curve with a large enough effect; inconclusive = small, poorly fitted or top-dose-only effect; inactive = no such curve, though single readings can be large or run the other way; tested in mouse RAW 264.7 cells; note: potency is the fitted concentration of half-maximal effect; nearly all actives have a fitted effect of over 55% in size
HT1080 IDH1KD tx: kills HT-1080 cells with IDH1 knockdown; Potency, µM (doses to about 46.1 µM), without a hit: at the top dose activity, negative = toxicity, actives largely listed as cytotoxic; HT-1080 IDH1 knockdown viability, ATP luminescence, 48 h; 360,000 tested, 2% active; AID 686971;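 note: potency is the fitted concentration of half-maximal effect; 0% = DMSO wells and -100% = cell-free medium wells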
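HT-1080-IDH1KD cells (IDH1 knocked down), 750/well in RPMI with 5% FBS, treated with compound 48 h at 37 degrees C. Viability by CellTiter-Glo luminescence, normalised to DMSO and no-cell wells; concentration-response curves classed.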
* hit, by the source's call; ? = inconclusive; / = no result shown; [ ] = dose if it differs, or a comment. Only some compounds are listed: those with a hit (about 19% of all), similar ones and a draw of the others. Unless noted, calls come from the whole dose curve; as a rule, active = well fitted curve in the direction sought with a large enough effect; inconclusive = small, poorly fitted or top-dose-only effect, or another doubt; inactive = no such curve, though single readings can be large; an effect the other way counts as inactive or inconclusive. Unless noted, % is set by controls: 0 for no effect and ±100 for the full control effect.

SMILES | HT1080NT lethal | IL-1B inflam inh | DT40 TDP1 CPT | DT40 TDP1 no CPT | uPA surface inh | HT1080 IDH1KD tx
CCOc1ccc(-n2c(C)c(C(=O)OC)c3cc(O)ccc32)cc1 | -5% | -2 | -22% | ? | 5% | -1%
O=C(NC1CCCC1)C(c1ccc(F)cc1)N1CCC(O)(c2ccc(Cl)cc2)CC1 (stereo not drawn) | -29% | -1 | ? | ? | / | -13%
O=C(c1ccc(Oc2cc(Cl)cc(Cl)c2)o1)N1CCCCC1 | 8% | 0 | -14% | -3% | -1% | 1%
C[C@@H]1CN(Cc2ccc3c(c2)CN(Cc2cccn2-c2ccc(Cl)cn2)CCO3)C[C@H](C)O1 | / | / | 7%[9.04 µM] | -7% | / | /
CCCCCCC(O)(c1ccc(OC)cc1)C(CN1CCOCC1)c1ccccc1 (stereo not drawn) | ? | ? | ? | ? | -11% | ?
O=[N+]([O-])c1ccc(Sc2ncccn2)c([N+](=O)[O-])c1 | 29µM* | / | 0.82µM* | 0.92µM* | -5% | 13µM*
COc1ccc(N2CC(NC(=O)CCCc3ccccc3)CC2=O)cc1 (stereo not drawn) | / | / | -2% | -12% | / | /
O=C1OC(=O)c2cc([N+](=O)[O-])ccc21 | 21% | -54* | 3% | -2% | -15% | 10%
CCC(=O)N(CC)C1=C(O)c2ccccc2C(=O)C1=O | -14% | 0 | 4.6µM* | 8.2µM* | 0% | ?
Cc1c(C(=O)N(C)Cc2ccccc2)oc2ccc(S(=O)(=O)N3CCCC3)cc12 | -13% | 13 | -22% | ? | -7% | -6%
CN(C)c1ccc(N=Cc2ccnc3ccccc23)cc1 | / | / | 10µM* | 11µM* | / | /
CCCc1ccc(C2=Nn3c(nnc3C(C)C)SC2)cc1 | ? | -91* | ? | ? | -9% | ?
Cc1cccc(C(=O)NC2CCN(CC(=O)Nc3ccccc3Cl)CC2)c1 | 4% | -12 | 0% | -5% | -2% | -3%
O=C(Nc1ccc(S(=O)(=O)N2CCOCC2)cc1)c1ccc(S(=O)(=O)N2CCOCC2)cc1 | 17% | 22 | -5% | -4% | 2% | 3%
CCOC(=O)N/N=C/c1cn(CCCOc2ccc(C)cc2)c2ccccc12 | 1% | -12 | ? | 21µM* | -1% | -7%
CC(=O)c1ccc(OCCOc2ccc(Cl)c3cccnc23)cc1 | 20% | 18 | -7% | -7% | 0% | 21%
CCC(C)(C)n1nnnc1C(c1cc2cc(C)cc(C)c2[nH]c1=O)N1CCCC1 (stereo not drawn) | -2% | -51* | ? | ? | / | -17%
Cc1ccc(NC(=O)c2ccc3nsnc3c2)c(C)c1 | -4% | -5 | ? | ? | -6% | 8%
COc1cc(CNCc2ccccn2)ccc1OCc1cccc(Cl)c1 | ? | -80* | ? | ? | 1% | -18%[9.24 µM]
Cc1ccc(S[C@@H](CCN2CC[C@H](NC(=O)OCc3ccccc3)CCC2=O)c2ccccc2)cc1 | -20% | -11 | 23µM* | 11µM* | -2% | -4%
Cc1ccc(C(=O)N/N=C/c2ccc3c(c2)OCO3)o1 | -18% | 2 | -18% | -1% | ? | ?
CCCn1cnc2c(SCc3ccccc3Cl)nc(N)nc21 | -14% | ? | ? | ? | -6% | ?
CCNC(=O)N(C)c1c(CC)nc2ccc(C(=O)N3CCN(C(=O)c4ccco4)CC3)cn12 | 2% | 10 | -3% | -7% | / | 0%
CCOc1ccc(C(=O)Nc2ccc3[nH]ncc3c2)cc1 | -29% | -6 | ? | 0% | 5µM* | -26%
N#CCSc1nccc(/C=C/c2ccccc2)n1 | -15% | -92* | 18% | -8% | -11% | -20%
SMILES | HT1080NT lethal | IL-1B inflam inh | DT40 TDP1 CPT | DT40 TDP1 no CPT | uPA surface inh | HT1080 IDH1KD tx
Cc1cccn2c(=O)c(/C=C(\C#N)C(N)=O)c(Oc3ccccc3)nc12 | 11% | 0 | ? | ? | 9% | -1%
CC(=O)Nc1ccc(C(=O)OCC(=O)c2cccc([N+](=O)[O-])c2)cc1 | 7% | 28 | -25% | 11% | 1% | 11%
N#Cc1cccc(S(=O)(=O)NCC(=O)OCC(=O)NCc2ccccc2)c1 | 9% | -4 | 4% | 13% | 5% | -1%
CCOc1ccc(NC(=O)C2CCCN(S(=O)(=O)c3ccc4c(c3)CCCN4C(C)=O)C2)cc1 (stereo not drawn) | 5% | -17 | 1% | -24% | 6% | -8%
COc1ccc(C(=O)O/N=C(\N)c2ccc(OC)c(OC)c2)c(OC)c1 | -6% | -54* | ? | ? | ? | 0%
Cn1c(=O)c2c(nc(NCCO)n2CCc2ccccc2)n(C)c1=O | -27% | -5 | 16µM* | 12µM* | -11% | 4%
CN(C)c1nc(-c2ccoc2)nc2ccccc12 | / | / | -14% | -25% | / | /
CCc1nc2ccc(C(=O)NCCN3CCOCC3)cn2c1N(C)Cc1ccc(OC)cc1 | ? | -9 | ? | 23µM* | / | 1%
COc1ccccc1-c1cn[nH]c1-c1ccc(O)cc1O | 5% | 4 | ? | ? | 8% | 0%
CCOc1ccc(C2=CS/C(=C(\C#N)c3nnc4n3CCCCC4)N2CC)cc1 | -26% | -4 | ? | 23µM* | -9% | ?
O=C(CSCC(=O)Nc1nc(-c2ccc3c(c2)OCO3)cs1)Nc1nccs1 | 10% | -15 | 12µM* | 26µM* | 6% | 0%
Cc1ccc(NC(=O)Cc2cc(C(=O)O)c3ccccc3n2)c(C)c1 | -23% | -6 | 15µM* | 21µM* | ? | ?
CC(NC(=O)NC1CCCCC1)C(c1cccs1)N1CCN(c2ccccc2)CC1 (stereo not drawn) | -27% | ? | ? | 21µM* | 10µM* | -10%
CCCCNC(=O)c1nc(C2CCN(S(=O)(=O)c3ccc(C(F)(F)F)cc3)CC2)oc1-c1ccccc1 | -23% | 11 | 5.8µM* | 7.3µM* | / | -11%
CC(=O)c1ccc(C(=O)N(Cc2cccnc2)c2nc3c(C)c(C)ccc3s2)cc1 | / | / | 23µM* | 16µM* | / | /
CC(OC(=O)Cc1ccsc1)C(=O)Nc1ccc(C(N)=O)cc1 (stereo not drawn) | 2% | 24 | 14% | -23% | 2% | 2%
Cc1sc2nc(COC(=O)c3ccc(N4CCCC(C)C4)c([N+](=O)[O-])c3)[nH]c(=O)c2c1C (stereo not drawn) | 3% | 8 | ? | 16µM* | -1% | -2%
